# Data from PubChem BioAssay AID488841 (Sanford-Burnham Center for Chemical Genomics, 2010).
# Hit rate of the full screen: of about 1,400 compounds, about 380 (27%) were called active.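 The calls were made as follows: active = mean inhibition above 50% across duplicate retests at 10 µM; inactive = the rest.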 Some of the results follow.
# Experiment: inhibition of NALP1/ASC/caspase-1 reporter signal in yeast, confirmation, NALP1 inhibitor project, S. cerevisiae, luminescence, single concentration (AID 488841);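 also: plate controls were DMSO in galactose medium for no effect and cells in plain SD medium for full effect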
# Details: S. cerevisiae NALP1/ASC/Caspase-1 reporter, beta-gal luminescence; at 10 µM; active compounds read high
row,SMILES,inhibition
1,CN(C)c1nc(N)nc(CSc2nnnn2-c2ccc(C(=O)O)cc2)n1,29.5% (inactive)
2,Cc1sc(NC(=O)c2cc3ccccc3oc2=O)c(C(=O)OC(C)C)c1-c1ccccc1,28.5% (inactive)
3,Cc1cc(Cl)c(OCCCn2ccnc2)c(Br)c1,38.1% (inactive)
4,CC(=O)N1N=C(c2ccc3ccccc3c2)OC1(C)C,77.3% (active)
5,CN(C)Cc1ccccc1Sc1ccccc1Br,28.9% (inactive)
6,O=C(Nc1ccc(-c2cn3ccccc3n2)cc1)c1ccco1,76.8% (active)
7,O=[N+]([O-])c1cc(Cc2ccccc2)cc(C=Nc2ccc(N3CCOCC3)cc2)c1O,47.5% (inactive)
8,CN1c2ccccc2Sc2cc(N)ccc21,94% (active)
9,CCCn1nc(NC(=O)c2ccccn2)c2cc3cc(C)ccc3nc21,13.2% (inactive)
10,CCOC(=O)c1c(C)[nH]c(C(=O)COC(=O)c2oc3ccccc3c2C)c1C,23.3% (inactive)
11,CC1=CC(=O)C=C(C)C1=NOS(=O)(=O)c1ccccc1,53.9% (active)
12,CCOC(=O)c1c(-c2ccccc2)nc2ccccn12,99.4% (active)
13,CCN(C(=O)c1ccco1)c1nnc(-c2ccc(OC)cc2)s1,38% (inactive)
14,C#CCOc1c(Br)cc(/C=N/O)cc1OCC,-19.1% (inactive)
15,O=C1C2C(C(=O)N1/N=C/c1ccc([N+](=O)[O-])o1)C1C=CC2C12CC2 (configuration not stated),34.8% (inactive)
16,Cc1cc(C)c(S(=O)(=O)N(CC(=O)O)CC(=O)O)c(C)c1,25.9% (inactive)
17,O=c1sc(Nc2ccccc2)nc2ccsc12,78.8% (active)
18,CCN1CCN(C(=S)Nc2ccc(Cl)c(Cl)c2)CC1,37% (inactive)
19,COc1ccc(NC(=O)c2sc(N3CCOCC3)nc2-c2ccccc2)c(OC)c1,48.4% (inactive)
20,COc1ccc2[nH]c(C)c(CCNC(=S)Nc3cc(C)cc(C)c3)c2c1,30% (inactive)
21,CCc1ccc(OCCNC(=O)OCc2ccccc2)cc1,48.8% (inactive)
22,CCOC(=O)c1c(/N=C/c2cc(OC)cc([N+](=O)[O-])c2O)sc(C)c1C,44.5% (inactive)
23,CCOC(=O)CSc1nnc(-c2ccccc2)c(=O)[nH]1,33.8% (inactive)
24,CCn1c(=O)cc(SCC(=O)N2CCN(C3CCCCC3)CC2)c2ccccc21,32.6% (inactive)
25,Oc1c(Br)cc(Br)cc1C=Nc1cccnc1,36.4% (inactive)
26,Oc1ccc2ccccc2c1CN1CCN(c2ccccc2)CC1,33.5% (inactive)
27,CC(C)(C)c1ccc(COn2c(=O)c(-c3ccco3)[n+]([O-])c3ccccc32)cc1,12.9% (inactive)
